Drawing on PubChem BioAssay (EPA / NIEHS), this text covers AC50 and outcome for 39 compounds.

Several values for one entry are separate records, joined by “and”; a condition that tells them apart may be missing. Identical values can stand only once. Inconclusive results are not listed. More than one record can exist for a structure, and the calls need not agree. Activity calls are given as the source filed them. The calls were made as follows: active = hit-call score of the fitted dose curve at least 0.9, where 1 is the maximum; inconclusive = response in the unintended direction; inactive = score below 0.9.

This assay deals with human Retinoid X Receptor beta (RXRb), RXRB (gene 6257) (UniProt P28702). As to the kind of experiment: ATG_RXRb_TRANS: Attagene TRANS-FACTORIAL HepG2 Assay for human Retinoid X Receptor beta (RXRb) (AID 2283013). The procedure: ATG_TRANS is a cell-based, multiplexed-readout assay that uses HepG2, a human liver cell line, with measurements taken at 24 hours after chemical dosing in a 24-well plate.ATG_RXRb_TRANS is one of 30 assay component(s) measured or calculated from the ATG_TRANS assay. It is designed to make measurements of mRNA induction, a form of inducible reporter, as detected with fluorescence intensity signals by Reverse transcription polymerase chain reaction (RT-PCR) and Capillary electrophoresis technology.Data from the assay component ATG_RXRb_TRANS was analyzed into 1 assay endpoint. This assay endpoint, ATG_RXRb_TRANS, was analyzed in the positive analysis fitting direction relative to DMSO as the negative control and baseline of activity. Using a type of inducible reporter, measures of mRNA for gain-of-signal activity can be used to understand the reporter gene at the transcription factor-level as they relate to the gene RXRB. Furthermore, this assay endpoint can be referred to as a primary readout, because this assay has produced multiple assay endpoints where this one serves a reporter gene function. To generalize the intended target to other relatable targets, this assay endpoint is annotated to the nuclear receptor intended target family, where the subfamily is non-steroidal.
Sequence of human Retinoid X Receptor beta (RXRb), RXRB (gene 6257) (P28702 whole entry, looked up): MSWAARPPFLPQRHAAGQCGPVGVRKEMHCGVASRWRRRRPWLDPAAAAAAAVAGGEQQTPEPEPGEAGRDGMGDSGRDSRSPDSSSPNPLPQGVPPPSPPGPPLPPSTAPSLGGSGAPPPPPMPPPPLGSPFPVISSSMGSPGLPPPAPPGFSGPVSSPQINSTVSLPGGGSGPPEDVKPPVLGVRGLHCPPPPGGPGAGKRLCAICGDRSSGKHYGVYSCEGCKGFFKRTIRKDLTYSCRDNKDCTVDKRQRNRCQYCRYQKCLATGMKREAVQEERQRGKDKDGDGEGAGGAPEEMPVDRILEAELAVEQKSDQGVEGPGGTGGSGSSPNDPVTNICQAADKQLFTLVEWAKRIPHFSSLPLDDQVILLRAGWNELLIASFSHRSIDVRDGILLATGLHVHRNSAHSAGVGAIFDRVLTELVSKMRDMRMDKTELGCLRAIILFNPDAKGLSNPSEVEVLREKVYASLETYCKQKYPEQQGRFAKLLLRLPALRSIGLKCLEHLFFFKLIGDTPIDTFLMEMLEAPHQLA
Human liver HepG2 cells are transiently transfected with multiple reporter transcription units (MRTUs) in 6-well plates using FuGene 6 reagent (Roche; 3 ml FuGene/1 mg DNA). The MRTU constructs are regulated by a cis-regulating element (promoter). […] A major difference between the CIS and TRANS system is that in CIS activities of endogenous TFs are measured, whereas the TRANS assay evaluates changes in activities of exogenous, chimeric NR-Gal4 proteins. […] At the end of 24 hour incubation, total RNA was isolated using TriZol reagent (Invitrogen). The isolated RNA is then reverse-transcribed using oligo(dT) primer and Mo-MLV reverse transcriptase (Invitrogen) with DNAse I (Ambion) treatment for 30 min. The one-tenth of the produced cDNA was amplified by PCR using Taq DNA polymerase (Invitrogen) and two reporter sequence-specific primers. The PCR products were fluorescently labeled by primer extension with 6-arboxyfluorescein (6-FAM) 5'-labeled reporter sequence-specific primer (2 min at 95 C, 20 s at 68 C and 10 min at 72 C) and these products were digested with 5U of HpaI (New England Biolabs) for 2h at 37 C. The fragments were purified using Qiaquick PCR columns (Qiagen), analyzed on an ABI 3130xL genetic analyzer (Applied Biosystems) with peak positions identified by using a set of X-rhodamine (ROX)-labeled MapMarker1000 molecular weight standards (BioVentures). The raw capillary electrophoresis data was processed using Attagraph software (Attagene).
For the compound `CCNc1nc(NC(C)(C)C)nc(SC)n1`, the half-maximal activity concentration (AC50) is 15.5 µM (active).
As for `COc1cc(-c2ccc(N)c(OC)c2)ccc1N`, the AC50 was 27.6 µM (active).
Regarding `CCOP(=S)(OCC)Oc1nc(Cl)c(Cl)cc1Cl`, the AC50 was 30.9 µM (active).
With `CCC[CH2][Sn]([CH2]CCC)([CH2]CCC)[O]C(=O)c1ccccc1`, the AC50 was 0.105 µM (active).
As to `CN(C)N=O`, the result was inactive.
Regarding `CC(C#N)CCC#N` (stereo not given), the call was inactive.
For `COS(=O)(=O)c1ccc(C)cc1`, the outcome was inactive.
Turning to `COP(=S)(OC)Oc1ccc(Sc2ccc(OP(=S)(OC)OC)cc2)cc1`, the compound was classed as inactive.
As for `N#CCc1ccc(Cl)cc1`, the result was inactive.
Still for that read-out and setting: to `CC(C)C1CCC(Cc2ccc(Cl)cc2)C1(O)Cn1cncn1` (stereo not given) belongs “inactive”.
Regarding `Clc1ccc(COC(Cn2ccnc2)c2ccc(Cl)cc2Cl)cc1` (stereo not given), the AC50 is 0.103 µM (active).
In the case of `O=[N+]([O-])c1ccc2c3c(cccc13)CC2`, the AC50 was 27.5 µM (active).
As to `CC(=O)C=C(C)C`, the outcome was inactive.
Regarding `CC(C)c1cccc(C(C)C)c1O`, the AC50 is 50.6 µM (active).
For the compound `CCCCOCCOC(C)=O`, the compound was classed as inactive.
In the case of `Cl/C=C/Cl`, the result was inactive.
Turning to `C=CC(=O)OCCCCCC(C)C`, the result was inactive.
For `Nc1cccc2ccccc12`, the compound was called inactive.
On the same count and under the same terms, to `C[C@@H](Oc1ccc(Cl)cc1Cl)C(=O)O` belongs “inactive”; to `Cc1ccccc1C(=O)Nc1cccc(OC(C)C)c1`, “inactive”.
On the same count and under the same terms, to `ClCCBr` belongs “inactive”.
With `C[C@H]1CCCC(=O)CCC/C=C/c2cc(O)cc(O)c2C(=O)O1`, the AC50 was 9.82 µM (active).
`Cc1ccc2ccccc2c1C`: the AC50 was 100 µM (active).
Same read-out and setting: to `C=C(C)C(=O)[O][Sn]([CH2]CCC)([CH2]CCC)[CH2]CCC` belongs 0.0323 µM (active).
For `CC(C)(c1ccc(OCC2CO2)cc1)c1ccc(OCC2CO2)cc1` (stereo not given), the result was inactive.
Turning to `O=C(OC1CCCCC1)c1ccccc1C(=O)OC1CCCCC1`, the concentration at half-maximal activity (AC50) was 7.44 µM (active).
In the case of `O=C(O)C(Cl)(Cl)Cl`, the outcome was inactive.
For `O=C(c1ccccc1)C(Cl)Cl`, the compound was classed as inactive.
For `O=Cc1cccc(Oc2ccccc2)c1`, the result was inactive.
Consider `ClC1=C(Cl)[C@]2(Cl)[C@@H]3[C@@H](Cl)[C@@H](Cl)C[C@@H]3[C@@]1(Cl)C2(Cl)Cl`, for which the compound was classed as inactive.
Same read-out and setting: to `COC(=O)c1sccc1S(=O)(=O)NC(=O)Nc1nc(C)nc(OC)n1` belongs “inactive”; to `CNC`, “inactive”.
In the case of `CCOP(=S)(OCC)SCSP(=S)(OCC)OCC`, the AC50 is 12.4 µM (active).
Consider `CCC(=O)C(CC(C)N(C)C)(c1ccccc1)c1ccccc1` (stereo not given), for which the compound was called inactive.
Regarding `CC(=O)C(Cl)C(=O)N(C)C` (stereo not given), the compound was classed as inactive.
`CC(C)c1ccc(CO)cc1`: the call was inactive.
With `O=C(O)Cc1ccccc1`, the outcome was inactive.
On the same count and under the same terms, to `C[C@@H]1C[C@@H]([C@H](O)CC2CC(=O)NC(=O)C2)C(=O)[C@@H](C)C1` belongs “inactive”.
Regarding `O=C(O)C(F)(F)C(F)(F)C(F)(F)C(F)(F)C(F)(F)C(F)(F)F`, the outcome was inactive; the AC50 is 51.7 µM (active) and 56.5 µM (active).
